The whole screen tested about 3,400 compounds, of which about 840 (25%) were called active. Inconclusive results (about 11%) are left out.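 How the source made its calls: active means fitted half-maximal concentration of signal decrease at or below twice the sample's top tested concentration; inconclusive means flat curve between -70 and -30 percent, or poor fit; inactive means flat within 30 percent, signal rise, or potency above limit.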 The list is a sample of the results. Entries with a potency or affinity are not part of this list.

This test in a line: T. gondii growth inhibition with IFN-gamma, dose response, cell-based, ME49Luc, HeLa, luciferase, 72 h (AID 1259418). To be noted: T. gondii ME49Luc in IFN-y HeLa, stronger effect = lower value, -100% = high-dose IFN-γ control wells; at 19.5 µM unless noted.
As for `COc1cccc(NC(=O)Nc2ccc(-c3nc(-c4cc(C)ccc4C)co3)cc2)c1`, the max activity was 10.1% [at 0.16 µM] (inactive).
On to `CN(C)CCO[C@@H]1CN(C(=O)Cc2ccsc2)[C@H]2CCCO[C@@H]12`, for which the max activity was 38.7% (inactive).
As for `Cc1cccc(NC(=O)CN2CCC3(CC2)N=C(c2ccc(Cl)cc2)C(=O)N3)c1`, the max activity is 17.4% (inactive).
To `Cc1[nH]c2ccccc2c1C(=O)C(=O)NC1CC(=O)N(c2cccc(F)c2)C1` (configuration not stated) belongs 13.3% [at 0.35 µM] (inactive); to `COc1ccc(C)cc1Nc1nc(-c2ccc(Cl)cc2)nc2ccccc12`, -11.5% [at 2.6 µM] (inactive); to `Clc1ccc(-c2nc(N3CCc4ccccc43)c3ccccc3n2)cc1`, -11.3% (inactive).
Consider `COc1ccc2c(c1)NC1(CCN(C(=O)c3ccc(C)c(C)c3)CC1)c1cccn1-2`, for which the max activity was -9.14% [at 2.6 µM] (inactive).
To `CCc1ccc(NC(=O)N2CCN(Cc3nc(-c4ccccc4C)oc3C)CC2)cc1` belongs 20.1% [at 0.16 µM] (inactive); to `Cc1oc(-c2ccccc2)nc1Cn1nnc(-c2nc(-c3ccc(F)c(Br)c3)no2)c1C`, 9.89% (inactive); to `COc1cccc(NC(=O)CN2CCC3(CC2)N=C(c2ccc(Cl)cc2)C(=O)N3)c1`, -17.6% [at 1.35 µM] (inactive).
As for `COc1ccc(-c2nc(NCC3CCN(Cc4ccccc4F)CC3)c3ccccc3n2)cc1`, the max activity was -29.4% (inactive).
To `Cc1cccc(CN2CCC(CNc3nc(-c4ccc(Cl)cc4)nc4ccccc34)CC2)c1` belongs -45.1% [at 0.35 µM] (inactive); to `COc1ccc(-c2nc(NCc3ccc(C)cc3)c3ccccc3n2)cc1`, -20.6% [at 5 µM] (inactive); to `COc1ccc(-c2nc(NCc3ccc(F)cc3)c3ccccc3n2)cc1`, 18.6% [at 1.35 µM] (inactive).
To `COc1ccc(-c2nc(NCC3CCN(Cc4ccc(Cl)cc4)CC3)c3ccccc3n2)cc1` belongs 14.4% [at 2.6 µM] (inactive); to `CSc1ccc(-c2noc(-c3nnn(Cc4nc(-c5ccc(C)cc5)oc4C)c3C)n2)cc1`, 4.87% (inactive).
To `COc1cc(C(=O)N2CCC3(CC2)Nc2ccc(C)c(C)c2-n2cccc23)cc(OC)c1OC` belongs 7.01% [at 0.16 µM] (inactive); to `N#C[C@H]1N[C@@H](CO)[C@H]1c1ccc(C#CC2CCCCC2)cc1`, 49.7% (inactive).
With `O=C(C1CCOCC1)N1CC(=O)N2[C@@H](CO)[C@@H](c3ccc(C#CC4CCCCC4)cc3)[C@@H]2C1`, the max activity was 25.9% [at 10 µM] (inactive).
As for `Cc1cccc(-c2ccc(C3[C@H]4CNC[C@@H]3N4Cc3cccc(F)c3)cc2)c1` (some centres not stated), the max activity was 19.8% (inactive).
Then `COc1cccc(S(=O)(=O)N2CC[C@@H]3[C@H]2c2cc(C#Cc4cccnc4)ccc2N[C@@H]3CO)c1`, with 31.2% [at 5 µM] (inactive); and `Fc1cccc(-c2ccc(C3[C@H]4CNC[C@@H]3N4Cc3cncnc3)cc2)c1` (some centres not stated), with 50.5% (inactive); and `O=C(Nc1ccccc1)Nc1ccc(-c2nc(-c3ccccc3)co2)cc1`, with 51.3% (inactive).
For `COc1cccc(-c2nc3c(s2)CN(S(=O)(=O)c2ccc(OC)c(OC)c2)CC3)c1`, the max activity is 6.21% [at 10 µM] (inactive).
To `COc1ccccc1-c1nc(C)c(-c2ccc(SCc3ccc(C)cc3)nn2)s1` belongs -14.3% (inactive); to `COc1ccc(C(=O)N2CCC[C@@H]2C(=O)NCCc2csc(-c3ccccc3)n2)cc1`, -13.9% (inactive).
To `CCc1ccc(S(=O)(=O)N2CCc3nc(-c4ccc(OC)cc4)sc3C2)cc1` belongs 9.57% (inactive); to `CCOc1ccc(CC(=O)N2CCC3(CC2)Nc2ccc(C)c(C)c2-n2cccc23)cc1OCC`, -7.59% [at 0.35 µM] (inactive).
As for `CCC(CC)C(=O)N1CCC(C(=O)NCCc2csc(-c3ccccc3)n2)CC1`, the max activity was 5.84% [at 5 µM] (inactive).
As to `COc1ccc(C(=O)Nc2ccc3c(c2)CCC(=O)N3C)c(C)c1`, the max activity was 42.4% (inactive).
As for `COc1cccc(C#Cc2ccc([C@H]3[C@@H](C#N)N(C(=O)c4ccccn4)[C@@H]3CO)cc2)c1`, the max activity is 11.2% [at 10 µM] (inactive).
To `N#C[C@H]1[C@H](c2ccc(C#Cc3ccccc3F)cc2)[C@@H](CO)N1C(=O)c1cccnc1` belongs -13.1% [at 2.35 µM] (inactive); to `CCOC(=O)C1CCC(CNC(=O)Nc2ccc(-c3nc(-c4ccccc4)co3)cc2)CC1` (configuration not stated), -11.7% [at 5 µM] (inactive); to `N#CCSC1=Nc2ccccc2C2=NC(CC(=O)NCc3ccc(F)cc3)C(=O)N12` (configuration not stated), 44.3% (inactive).
On to `Cc1cccc(CNC2=NCCNC23CCN(S(=O)(=O)c2ccc4c(c2)CCCC4)CC3)c1`, for which the max activity is 20.3% [at 10 µM] (inactive).
In the case of `O=S(=O)(c1ccc2c(c1)CCCC2)N1CCC2(CC1)NCCN=C2NCc1cc(F)cc(F)c1`, the max activity is 16.7% (inactive).
As to `COc1ccc(CNC2=NCCNC23CCN(S(=O)(=O)c2ccc4c(c2)CCCC4)CC3)cc1`, the max activity is -31.9% (inactive).
To `Cc1nc(-c2ccc(F)cc2)sc1-c1ccc(SCc2cccc3ccccc23)nn1` belongs -8.89% [at 10 µM] (inactive); to `COc1ccccc1-c1nc(C)c(-c2ccc(SCc3cc(C)ccc3C)nn2)s1`, -11.2% [at 0.35 µM] (inactive).
To `Cc1ccc(-c2coc(-c3ccc(NC(=O)C4CCCCC4)cc3)n2)c(C)c1` belongs -13.8% (inactive); to `Cc1oc(-c2cccc(Cl)c2)nc1Cn1nnc(-c2nc(-c3ccncc3)no2)c1C`, -5.43% [at 1.35 µM] (inactive); to `COc1ccc(-c2nc(Nc3cccc(SC)c3)c3ccccc3n2)cc1`, 8.11% [at 0.35 µM] (inactive).
Then `COC(=O)c1ccc(NC(=O)Nc2ccc(-c3nc(-c4cc(C)ccc4C)co3)cc2)cc1`, with -6.97% [at 0.68 µM] (inactive).
Regarding `COc1ccc2c(c1)NC1(CCN(C(=O)Cc3ccc(F)cc3)CC1)c1cccn1-2`, the max activity was 12.9% [at 0.35 µM] (inactive).
Take `CCn1cc(NC(=O)c2cccc(CN3C[C@@H](C)O[C@@H](C)C3)c2)nn1`: the max activity is 30.6% (inactive).
Then `CC(C)CN(C[C@@H](O)[C@H](Cc1ccccc1)NC(=O)O[C@H]1CO[C@H]2OCC[C@H]21)S(=O)(=O)c1ccc(N)cc1`, with 7.57% (inactive).
Then `CCc1nc(OCC(=O)Nc2cccc(OC)c2)c2ccccc2n1`, with 13.8% [at 0.16 µM] (inactive); and `CCCn1c(=S)[nH]c2cc(C(=O)N3CCC(O)(c4cccc(C(F)(F)F)c4)CC3)ccc2c1=O`, with 18.8% [at 0.16 µM] (inactive).
As for `O=C(c1ccc2c(=O)n(CCC3=CCCCC3)c(=S)[nH]c2c1)N1CCC(O)(c2cccc(C(F)(F)F)c2)CC1`, the max activity is -24.9% [at 10 µM] (inactive).
With `Cc1cccc(C2=NC3(CCN(C(=O)c4ccc(C(C)(C)C)cc4)CC3)NC2=O)c1`, the max activity is 16.7% [at 2.6 µM] (inactive).
With `O=C(CCCCCn1c(=S)[nH]c2cc3c(cc2c1=O)OCO3)N1CCC(O)(c2cccc(C(F)(F)F)c2)CC1`, the max activity was -29.1% [at 10 µM] (inactive).
On to `COc1ccccc1-c1nc(Cn2nnc(-c3nc(-c4ccccn4)no3)c2C)c(C)o1`, for which the max activity was 50.4% (inactive).
Regarding `C=CCN1C(=O)CC[C@H]2[C@@H]1CCN2S(=O)(=O)CC`, the max activity was 48.3% (inactive).
`Cc1ccc(CSc2ccc(-c3sc(-c4ccc(F)cc4)nc3C)nn2)cc1`: the max activity was 12.3% [at 0.16 µM] (inactive).
To `Cc1cc(C)c2c(=O)n(Cc3nc(-c4ccc(C(C)C)cc4)oc3C)c(=O)n(-c3ccccc3)c2n1` belongs -13.2% [at 5 µM] (inactive).
Turning to `CCCN1CCc2nc(SCc3nc(-c4cccc(Cl)c4)oc3C)[nH]c(=O)c2C1`, the max activity is 10.2% [at 0.68 µM] (inactive).
For `COCC1COCCC12CCN(C(=O)c1ccc(C)nc1)CC2` (configuration not stated), the max activity was 18.7% (inactive).
Then `Cc1ccc(NC(=O)N2CCc3nc(-c4ccccc4)sc3C2)cc1C`, with -7.49% [at 2.6 µM] (inactive); and `Cc1cccc(-c2nc(Cn3nnc(-c4nc(-c5cccc(C(F)(F)F)c5)no4)c3C)c(C)o2)c1`, with 8.75% [at 1.35 µM] (inactive); and `O=C(Nc1ccc(-c2nc(-c3ccccc3)co2)cc1)Nc1ccc2c(c1)OCO2`, with 19.1% [at 0.16 µM] (inactive).
Consider `Cc1ccccc1NC(=O)CN1CCC2(CC1)N=C(c1ccc(Cl)cc1)C(=O)N2`, for which the max activity was -13.7% [at 1.35 µM] (inactive).
Then `COc1ccc(-c2nc(N3CCN(c4ccc(F)cc4)CC3)c3ccccc3n2)cc1`, with 13.7% [at 10 µM] (inactive); and `COc1ccc(-n2ncc3c(NC4CCCCCCCCCCC4)ncnc32)cc1`, with 21.4% [at 1.35 µM] (inactive).
For the compound `O=C(NCCc1c[nH]c2ccccc12)C1CCN(c2ncnc3c2oc2ccccc23)CC1`, the max activity was 11.9% [at 0.68 µM] (inactive).
Then `CCn1nnc2c(NCCSc3c[nH]c4ccccc34)ncnc21`, with -13.5% [at 0.68 µM] (inactive); and `Cc1cccc(-c2nc(CSc3nc4c(c(=O)[nH]3)CN(Cc3ccc(Cl)cc3)CC4)c(C)o2)c1`, with 23.2% [at 0.16 µM] (inactive); and `COc1ccccc1CNC1=NCCNC12CCN(S(=O)(=O)c1cccs1)CC2`, with -16.5% [at 0.68 µM] (inactive).
Then `O=S(=O)(c1ccc(Cl)s1)N1CCC2(CC1)NCCN=C2NC1CCCC1`, with 13.4% (inactive).
Then `O=S(=O)(c1cccs1)N1CCC2(CC1)NCCN=C2NCc1ccccc1F`, with -35.7% (inactive); and `CCc1ccc(S(=O)(=O)N2CCC3(CC2)NCCN=C3NCc2ccccc2OC)cc1`, with 11.2% [at 0.16 µM] (inactive); and `COC[C@H]1CN(CC2CC2)C[C@@]12CCN(CCc1ccccc1)C2`, with 24% (inactive).
With `CCCN1CCc2nc(SCc3nc(-c4ccc(OC)cc4OC)oc3C)[nH]c(=O)c2C1`, the max activity was 66.7% (inactive).

The values are drawn from PubChem BioAssay AID1259418 (Broad Institute, 2018).
